In all, about 68,000 sequences were measured (“fluorescence intensity (a.u.)”: median about 9,100, highest 2% from about 16,000 on). Only a selection was taken, and the highest values are over-represented in it overall.
Each sequence was assayed against OsWRKY34 (Oryza sativa, UniProt Q0JBA9 1-250) (assay: protein-binding microarray (RPBM); PBS, 2% BSA, 51.3 ng/ul salmon testes DNA, 50 uM zinc acetate, 200 nM TF, 25 C, 1 h; high values mean tight binding). Conditions: protein: recombinant; tags: N-terminal polyhistidine and DsRed monomer fusion (pET32a); label: CyDye5-dUTP incorporated in the synthesized complementary strand; 3' TTTTT single-stranded linker to array surface; dsDNA, one strand shown.
OsWRKY34, sequence (Q0JBA9 entry or part of it): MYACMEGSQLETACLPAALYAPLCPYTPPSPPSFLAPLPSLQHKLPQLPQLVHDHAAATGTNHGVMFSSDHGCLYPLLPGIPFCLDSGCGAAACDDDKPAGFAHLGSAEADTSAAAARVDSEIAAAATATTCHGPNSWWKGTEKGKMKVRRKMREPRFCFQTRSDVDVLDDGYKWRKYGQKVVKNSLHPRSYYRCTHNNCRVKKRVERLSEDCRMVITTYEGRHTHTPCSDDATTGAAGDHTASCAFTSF
Method in brief: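 An Axon 4000B scanner gave the binding signal as per-feature fluorescence intensity in arbitrary units. This followed washing of a custom Agilent array that had been incubated for 1 h at 25 °C with 200 nM protein in PBS, 2% BSA, salmon testes DNA and 50 µM zinc acetate. The proteins were transcription factors fused at the N-terminus to polyhistidine and DsRed, expressed in E. coli BL21-CodonPlus and purified on Ni–NTA.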
With “TTTCCGGTTTTTCCAATATTTTTCGATACCGTTTTCATTTCGGAGTCACCTAGTGCAG” the binding signal was 12800 fluorescence intensity (a.u.).
With “AGGGGAGGCGTCGCTTGGTCGCCATCTTCGTCGTTTGCTTCGGAGTCACCTAGTGCAG” the binding signal was 9720 fluorescence intensity (a.u.).
With “GCACCTCTTTCCTATCACGCGTCACCTTGCTCCATTGTCGCGGAGTCACCTAGTGCAG” the binding signal was 19000 fluorescence intensity (a.u.).
In the case of “AGTGTCTTTGACTTTTTGTTTGTAACGTTTGACCATTCGTCGGAGTCACCTAGTGCAG”, the binding signal is reported as 21900 fluorescence intensity (a.u.).
For “CTCCTTTTGCGCTGCTTCTCCTCGCCGCCACCGTGTAGCGCGGAGTCACCTAGTGCAG”, the binding signal was 8230 fluorescence intensity (a.u.).
“ATCCCCAGCCTCCAATACCGGTCCCGTGCTTGTTTTTCTTCGGAGTCACCTAGTGCAG” was tested, and the binding signal was 9470 fluorescence intensity (a.u.).
For “GCTAGCGCTGCCGCCCTACTCTTGATCCTAAATATTCATTCGGAGTCACCTAGTGCAG”, the binding signal was 8210 fluorescence intensity (a.u.).
“TTGTTTTCTACTCCTAATACTCTTTTGTCTGTCTCATCTGCGGAGTCACCTAGTGCAG” was tested, and the binding signal was 12400 fluorescence intensity (a.u.).
With “CGACTACTCGGCCGGCCACCTGCGCCGTCTCTACCCCGAGCGGAGTCACCTAGTGCAG” the binding signal was 9320 fluorescence intensity (a.u.).
“CAACCCCACCGCCGCCGCCGCAAACCGTCTCGCCGTCGCCCGGAGTCACCTAGTGCAG” was tested, and the binding signal was 11600 fluorescence intensity (a.u.).
In the case of “AATGTTAACGGTGCATGTGGTTGGTTGATTTGATTAGTGACGGAGTCACCTAGTGCAG”, the binding signal is reported as 15300 fluorescence intensity (a.u.).
With “TGTTCTGCCGGGGTTGTTGCTTACTGATGCAAAACTCTTTCGGAGTCACCTAGTGCAG” the binding signal was 9240 fluorescence intensity (a.u.).
With “CTATATCGCACGTACTCCGGTACCAACGATCCTATACCATCGGAGTCACCTAGTGCAG” the binding signal was 9910 fluorescence intensity (a.u.).
For “TTTGTCCTGGGCTTCTTTCGGCCCAATCTCTCTCCCGTCGCGGAGTCACCTAGTGCAG”, the binding signal was 11100 fluorescence intensity (a.u.).
With “TGAGGTGAGGGCAGGGGCAGGGGCAGGGCGGACTGGCCAACGGAGTCACCTAGTGCAG” the binding signal was 8680 fluorescence intensity (a.u.).
For “ATTTCTGCAGACCCATTTTGCTTTTGAAACACTGCTGATTCGGAGTCACCTAGTGCAG”, the binding signal was 9790 fluorescence intensity (a.u.).
In the case of “CTACCAACCTGTTCATCATGGCCCGACTCCATTCATGTCACGGAGTCACCTAGTGCAG”, the binding signal is reported as 10300 fluorescence intensity (a.u.).
With “CTTCTGTCACGTACGCCCGTCCCTCATATGGCCAATCGCGCGGAGTCACCTAGTGCAG” the binding signal was 13400 fluorescence intensity (a.u.).
In the case of “GGTTGCTGTGGTTGGCGAGGTGGGGTGGGGCTTGGAGTAACGGAGTCACCTAGTGCAG”, the binding signal is reported as 27400 fluorescence intensity (a.u.).
For “TTCTTCGTTTTTCTGAGTACGATCTCCCAGGGTTATAATCCGGAGTCACCTAGTGCAG”, the binding signal was 8850 fluorescence intensity (a.u.).
With “GTTTTTAATTTCGATAATATTTGATTCTGTTTTCGTGTCCCGGAGTCACCTAGTGCAG” the binding signal was 8930 fluorescence intensity (a.u.).
With “CTAAATATTTGACGCCGTTGACTTTTTAAAACATGTTTGACGGAGTCACCTAGTGCAG” the binding signal was 30500 fluorescence intensity (a.u.).
“CACCGTTGACTTTTTGACCAACGTTTGACCCTTTGTTTTACGGAGTCACCTAGTGCAG” was tested, and the binding signal was 57700 fluorescence intensity (a.u.).
With “GGGCTGGTTTGGCTTGGCTGTTACAAAGACAAAGAATGACCGGAGTCACCTAGTGCAG” the binding signal was 16800 fluorescence intensity (a.u.).
“GTTGTTTGTTTGAGACTCTGTTCCTTTTGGCTTGGTTTTCCGGAGTCACCTAGTGCAG” was tested, and the binding signal was 12700 fluorescence intensity (a.u.).
For “ACCGTGTTGCTGCCTGGTGCTCGCTTTGTTCGTAGGCCTTCGGAGTCACCTAGTGCAG”, the binding signal was 8520 fluorescence intensity (a.u.).
In the case of “CGGCGGCGGAGGAGGAGGAGGAGGAGGGCGCGGGGCGGCGCGGAGTCACCTAGTGCAG”, the binding signal is reported as 21700 fluorescence intensity (a.u.).
For “GAAGCCATATCATCTTAATTGTTTTTAGCTCTTCTCTCATCGGAGTCACCTAGTGCAG”, the binding signal was 10300 fluorescence intensity (a.u.).
In the case of “TATTTTCCGGATCGAATTGCCACGTAAGGGCCACATCAGTCGGAGTCACCTAGTGCAG”, the binding signal is reported as 8510 fluorescence intensity (a.u.).
“CGGCAGTGTTCTTTTTTTTTTACACGCGTTTTTTTTTACACGGAGTCACCTAGTGCAG” was tested, and the binding signal was 10800 fluorescence intensity (a.u.).
With “ATCCCCACCGTTGACCGAAGTTGACCTCCAAGAATCCTGACGGAGTCACCTAGTGCAG” the binding signal was 13800 fluorescence intensity (a.u.).
With “TTCAGTTTTCACTTCATTATTTTGCCGTTTCTCTTTGACCCGGAGTCACCTAGTGCAG” the binding signal was 12300 fluorescence intensity (a.u.).
“CTTTGGTCAAAGTCAAATTGTTTTAAGTTTGACCAAGTTTCGGAGTCACCTAGTGCAG” was tested, and the binding signal was 19600 fluorescence intensity (a.u.).
“TTTTTTTATTCGTGTCTGAAAATCATTTCCGATATCCGGTCGGAGTCACCTAGTGCAG” was tested, and the binding signal was 8470 fluorescence intensity (a.u.).
“AAACATGTGCTAAAAAGTCAACGGTGTCAAATATTTCGAACGGAGTCACCTAGTGCAG” was tested, and the binding signal was 15600 fluorescence intensity (a.u.).
For “TGGCAGGGTTGCATGGTTCTGGAGGGCGGGCTGTTATATTCGGAGTCACCTAGTGCAG”, the binding signal was 13500 fluorescence intensity (a.u.).
For “CCAATTTTTTTTTCTCCTTTTGCTTTTTTTCATCAAGAACCGGAGTCACCTAGTGCAG”, the binding signal was 8740 fluorescence intensity (a.u.).
With “TTTGGGTGGTGGCAGTTGACAGAAGAGAGTGAGCACACAGCGGAGTCACCTAGTGCAG” the binding signal was 8270 fluorescence intensity (a.u.).
For “TCATCAATGTCGACTTCTGTTTTGAAGTCGCTTTTTCATCCGGAGTCACCTAGTGCAG”, the binding signal was 9100 fluorescence intensity (a.u.).
In the case of “CCCACGTATTCCCCACCTTATCTCACTGTCTCGTGGGCCCCGGAGTCACCTAGTGCAG”, the binding signal is reported as 10500 fluorescence intensity (a.u.).
With “GGTACTCTCTTCGTTTTTAGTATACGACGCCGTTGACTTTCGGAGTCACCTAGTGCAG” the binding signal was 16000 fluorescence intensity (a.u.).
“ATTGCATCGCCCATTTCGCTCATGGATCAGTAGGTAGCCACGGAGTCACCTAGTGCAG” was tested, and the binding signal was 8190 fluorescence intensity (a.u.).
In the case of “TTTGCACACGGGTGACTCGTCTCTTTGTACTCACTCTCTCCGGAGTCACCTAGTGCAG”, the binding signal is reported as 9840 fluorescence intensity (a.u.).
